FBW7 act = human FBW7 E3 ligase activation, primary screen; normalized activity (activation), % at 26.1 µM; Q969H0; AlphaScreen FBW7–phospho-cyclin E peptide binding, activator screen; hit rate 0.13% among 650,000; in the data active = normalized activity above about 1.9%;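 note: purified mutant Fbw7 with reduced substrate affinity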
TEAD-YAP block = TEAD-YAP interaction inhibition; HEK-TIYL cells, TEAD-Gal4/YAP UAS-luciferase luminescence; inhibition, % at 9.12 µM; hit rate 1.4% among 640,000; in the data active = inhibition above about 32%;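 note: 0% = median of test compound wells and 100% = reference inhibitor wells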
GPR151 activ = activators of human GPR151; Q8TDV0; PathHunter beta-arrestin GPR151 cells, luminescence; activation, % at 11.2 µM; hit rate 1% among 650,000; AID 1508602; in the data active = activation above about 4.9%;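 note: 0% = median of compound wells and 100% = cells with positive control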
MITF inh = blocks human microphthalmia-associated transcription factor | hit rate 0.91% among 650,000 | O75030 | inhibition, % at 2.6 µM | AlphaScreen MITF homodimerization, bead proximity signal; in the data active = inhibition above about 50%;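 note: 0% = vehicle wells with protein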
Target sequence (O75030 whole entry, looked up): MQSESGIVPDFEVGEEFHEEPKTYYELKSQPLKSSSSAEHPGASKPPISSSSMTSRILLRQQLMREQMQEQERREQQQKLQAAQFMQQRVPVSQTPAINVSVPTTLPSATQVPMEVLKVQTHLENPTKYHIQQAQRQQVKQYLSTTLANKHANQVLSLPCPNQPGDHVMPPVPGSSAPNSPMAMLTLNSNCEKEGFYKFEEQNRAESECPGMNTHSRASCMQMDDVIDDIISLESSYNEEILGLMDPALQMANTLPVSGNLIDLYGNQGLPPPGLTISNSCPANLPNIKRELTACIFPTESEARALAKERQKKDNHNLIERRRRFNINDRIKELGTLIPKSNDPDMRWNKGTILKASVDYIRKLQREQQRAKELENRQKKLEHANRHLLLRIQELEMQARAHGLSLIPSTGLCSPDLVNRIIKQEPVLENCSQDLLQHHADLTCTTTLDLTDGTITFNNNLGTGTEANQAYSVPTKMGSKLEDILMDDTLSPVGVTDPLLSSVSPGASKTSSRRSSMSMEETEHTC
* marks the source's active call; other numbers are inactive results; . = not tested or not shown. Sampled rows, rich in hits. Any-hit rate of the full collection: about 3.5%.

SMILES	FBW7 act	TEAD-YAP block	GPR151 activ	MITF inh
COc1ccc(CCNc2nc(Nc3cccnc3)nc3nc[nH]c23)cc1	0	41*	-1	14
C/C=C/C1OC(=O)C2(CCCCC2)C(=O)C1(C)C (stereo unspecified)	0	12	1	8
O=C(/C=C/c1ccccc1)N1CCc2ccccc21	0	66*	-6	6
CC(C)CCOc1ccc(C(=O)NCCCCCC(=O)O)cc1	0	38*	-1	2
Cc1cccc(NC(=O)c2ccc(C(C)(C)C)cc2)n1	0	45*	-5	-2
Cc1cccc(-n2nc3c(c2NC(=O)COc2ccc(Cl)cc2Cl)CS(=O)(=O)C3)c1C	0	2	-1	-12
Cc1ccc(C(=O)NC(Nc2cc(C)ccc2C)C(=O)c2ccccc2)cc1 (stereo unspecified)	0	-4	-1	14
COc1ccc(/C=N/NC(=O)CNc2cccc(C)c2)cc1Br	0	5	0	17
COc1ccc(Cl)cc1C(=O)N1CCN(c2ccccc2)CC1	0	50*	-1	0
Cc1ccc(C(C)C)c(OCC(O)Cn2c(N3CCCC3)nc3c2c(=O)n(C)c(=O)n3C)c1 (stereo unspecified)	0	8	2	0
CC(=O)Nc1ccc(N(C)C(C)=O)cc1	0	1	0	7
CCCOC(=O)C1=C(C)NC2=C(C(=O)CC(c3ccc(OC)c(OC)c3)C2)C1c1cccc(C)c1 (stereo unspecified)	0	33*	2	-10
Cc1ccc(C(=O)c2cc(Cl)c(C(=O)c3ccc(C)cc3)cc2Cl)cc1	0	5	4	6
O=C(O)c1cc(O)c(O)c(O)c1	0	1	1	76*
Cc1ccc(N2CC(=O)Nc3ccccc3S2(=O)=O)cc1	0	-7	1	14
O=c1oc2ccc(Cl)cc2c(=O)n1-c1cccc(C(F)(F)F)c1	0	76*	0	-19
COc1ccc(/C=N/NC(=O)c2ccc(=O)n(C)c2)cc1	0	-2	-1	-6
COC(=O)c1ccc(C)c(NS(=O)(=O)c2ccc(Cl)cc2)c1	0	54*	-1	-6
CCC(C)(C(=O)NC1CCCC1)N(Cc1ccco1)C(=O)CNC(=O)c1ccccc1 (stereo unspecified)	2.3*	10	0	7
O=[N+]([O-])c1ccc2[nH]c(O)c(N=Nc3ccc(S(=O)(=O)O)cc3)c2c1	0	-8	-1	60*
COc1ccc(/C=N/NC(=O)c2cc(-c3ccc(F)cc3)n[nH]2)cc1	0	7	1	5
CC(=O)N(/N=C1\Sc2ccccc2C1=O)c1ccccc1Cl	0	91*	-2	9
COc1cccc(C2(CC(=O)N3CCOCC3)CC(=O)N(CCN(C)C)C2=O)c1 (stereo unspecified)	2.0*	9	-1	6
Clc1ccc(-c2nc(-c3ccccn3)no2)c(Cl)c1	0	98*	-11	8
CCCCc1ccc(-c2nc(Nc3cc(Sc4ccc(F)cc4)cc([N+](=O)[O-])c3)c3ccccc3n2)cc1	0	57*	1	10
SMILES	FBW7 act	TEAD-YAP block	GPR151 activ	MITF inh
O=C(c1cc(-c2ccncc2)nc2ccc(Cl)cc12)N1CCN(c2ccccn2)CC1	0	40*	0	-6
Cc1ccccc1Oc1ccc(N2C(=O)C3C4CCC(C4)C3C2=O)cc1 (stereo unspecified)	0	-5	-1	-4
CCOC(=O)C1CCN(C(=O)c2ccc(C)c(C)c2)CC1	0	-20	-1	1
O=C(O)c1ccccc1NS(=O)(=O)c1ccc(O)c([N+](=O)[O-])c1	0	4	2	-8
CCN(CC)C(=O)C1CCCN(Cc2cc(OC)c(OC)c(OC)c2)C1 (stereo unspecified)	0	2	1	18
Cc1ccccc1-n1ncc2c(NCc3ccc(F)cc3)ncnc21	0	-4	0	1
CCOc1ccc(/C(O)=C2\C(=O)C(=O)N(c3nc(C)c(C(=O)OC)s3)C2c2ccccc2F)cc1C (stereo unspecified)	0	-44	-1	-11
COc1nn(C)cc1C(=O)N1CCCC(C(=O)N2CCN(c3cccc(Cl)c3)CC2)C1 (stereo unspecified)	0	42*	-1	0
Oc1ccc(C2=Nn3c(nnc3-c3ccc(Br)cc3)SC2)cc1O	0	66*	2	-3
CC(C)n1cnc2c(NCc3nc4ccccc4[nH]3)nc(Nc3ccccn3)nc21	1	85*	1	0
CC(C)CC(c1nnnn1C1CCCC1)N1CCN(C(=O)c2ccco2)CC1 (stereo unspecified)	0	55*	0	-12
O=[N+]([O-])c1cccc(Cl)c1CSc1nnnn1-c1cccc2ccccc12	0	4	0	14
O=C(N/N=C/c1cc(Cl)ccc1O)c1cncc(Br)c1	0	7	0	63*
CC(=O)c1cccc(NC(=O)COC(=O)c2ccc(Cl)c(N)c2)c1	0	-3	0	-3
CCOC(=O)c1c(C)oc2c(Cl)cc(NS(=O)(=O)c3ccc(OCC)cc3)cc12	0	56*	1	0
O=C(c1ccco1)N1CCN(c2ncc(-c3cccnc3)n3ccnc23)CC1	2.3*	-70	1	-24
Cc1cccc(NC(=O)c2ccc(N)cc2)n1	0	61*	-6	10
CCc1ccc(-c2cc(C(=O)Nn3cnnc3)c3ccccc3n2)cc1	0	82*	-3	7
CSCCC(=O)N1CCCC(C(=O)Nc2ccc(-c3cccc(F)c3)cc2)C1 (stereo unspecified)	0	-7	2	5
O=C1CCNc2c(Br)cc(Br)cc2N1	0	1	0	7
CCN1CC(CNc2nc3nonc3nc2N2CCCCCC2)CC1=O (stereo unspecified)	0	-8	-1	16
O=C(CSc1nc2ccc(NC(=O)c3ccccc3Cl)cc2s1)Nc1cccc([N+](=O)[O-])c1	0	32*	0	10
OCCCNc1ncnc2sc(-c3ccccc3)cc12	0	0	1	-1
CC(CN1CCc2nnc(CNC(=O)c3ccccn3)n2CC1)c1ccccc1 (stereo unspecified)	0	-5	-2	-2
O=P(O)(CNCc1ccccc1)CNCc1ccccc1	1	3	2	15
CC/C=C\C/C=C\C/C=C\C/C=C\CCCCC(=O)OCC	.	.	2	0
CC(=O)c1c(C)[nH]c(C(=O)Nc2ccc(C)cn2)c1C	0	53*	-1	1
COc1cc(-c2nc(-c3ccccc3)c(-c3ccc(Sc4ccccc4)cc3)[nH]2)cc(OC)c1O	0	2	0	0
COc1ccccc1C1C(C#N)=C(N)Oc2c1sc1ccccc21 (stereo unspecified)	0	33*	0	-10
CC(C)(C)c1csc2ncc(C(=O)NCc3ccco3)c(=O)n12	0	-1	2	8

Compound activity deposited in PubChem by The Scripps Research Institute Molecular Screening Center.
